From PubChem BioAssay come the findings set out here.

Activity calls are given as the source filed them.

Test [1] has as its system Plasmodium falciparum Sir2 (PF13_0152, Sir2A). Briefly: Plasmodium falciparum Sir2A binding compounds – biochemical, small-molecule microarray, 635 nm fluorescence, primary screen (AID 1098).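 Further: score merges spot fluorescence intensity with its signal-to-noise ratio.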 As to conditions: fluorescence 635 nm, higher = more signal.
Test [2] is described as follows: probe aDKK1 binding to arrayed compounds – biochemical, biotinylated probe, 635/667 nm fluorescence, primary screen (AID 1099).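 Further: score merges 667nm spot fluorescence with signal to noise across triplicate slides.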 As to conditions: small-molecule microarray, higher = more signal.
The nature of test [3]: probe aCHRDL2 binding to arrayed compounds – biochemical, biotinylated probe, 635/667 nm fluorescence, primary screen (AID 1100). To be noted: small-molecule microarray, higher = more signal.
Test [4] can be described thus: change in splice reporter luminescence, either direction, cell-based, HEK293, spliceosome inhibition project, primary screen (AID 1101).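 Further: HEK293 cells carrying a splicing-competent luciferase reporter gene; test concentration not given here.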 To be noted: HEK293 splicing luciferase reporter, 24 h, higher = more signal, called active from +8 up or from −8 down. (In a reporter assay the amount or activity of a reporter protein is the signal.)
Test [5] addresses Fibroblast growth factor 10 (Homo sapiens) (UniProt O15520). Briefly: compounds binding fibroblast growth factor 10 – biochemical, small-molecule microarray, 635 nm fluorescence, primary screen (AID 1102). To be noted: FGF10 binding, fluorescence 635 nm, higher = more signal.
Test [6] has as its system glycogen synthase kinase-3 (GSK3A per assay name; protocol says GSK3B). Briefly: compounds binding glycogen synthase kinase-3 – biochemical, small-molecule microarray, 635 nm fluorescence, GSK3A, primary screen (AID 1103). Further: the record names both GSK3A and GSK3B. As to conditions: fluorescence 635 nm, higher = more signal.
The target in test [7] is Epidermal growth factor receptor (Homo sapiens) (UniProt P00533). Briefly: compounds binding epidermal growth factor receptor – biochemical, small-molecule microarray, 635 nm fluorescence, primary screen (AID 1104).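 Further: score merges 667 nm emission intensity with spot signal to noise over triplicate slides.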 To be noted: EGFR binding, higher = more signal.
The target of test [8] is Follistatin-related protein 3 (Homo sapiens) (UniProt O95633). Briefly: compounds binding follistatin-related protein 3 – biochemical, small-molecule microarray, 635 nm fluorescence, primary screen (AID 1105).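 Further: score merges emission near 667 nm and signal to noise per printed spot across three slides.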 As to conditions: FSTL3 binding, higher = more signal.
Test [9] has as its target Dickkopf-related protein 1 (Homo sapiens) (UniProt O94907). Put plainly: small molecules binding DKK1 protein – biochemical, small-molecule microarray, 635 nm fluorescence scan, primary screen (AID 1106).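 Further: score merges emission near 667 nm with signal to noise over three replicate slides.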 As to conditions: higher = more signal.
Test [10] has as its system Inhibin beta A chain (activin A). Put plainly: small molecules binding activin A – biochemical, small-molecule microarray, 635 nm fluorescence scan, primary screen (AID 1107).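 Further: mouse activin A protein probed at 4.33 µg/mL on printed slides; score merges bound-protein fluorescence near 667 nm with spot signal-to-noise.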 As to conditions: INHBA, higher = more signal.
Test [11] has as its system Human papillomavirus type 1a protein E7 (residues 44-93). Put plainly: small molecules binding HPV E7 44-93 – biochemical, small-molecule microarray, residues 44-93, 635 nm fluorescence, primary screen (AID 1108).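 Further: E7 fragment applied at 1 µg/mL in TBST for 1 h at 4 C; score combines spot fluorescence with its signal to noise ratio.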 To be noted: fluorescence 635 nm, higher = more signal.
Test [12] is described as follows: hepatitis C replication reporter changes, two-sided – Huh7 cells, luciferase reporter, HCV replication inhibitor project, primary screen (AID 1109).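 Further: huh7 hepatoma cells harbouring a luciferase neomycin HCV replicon reporter; luciferase luminescence as measure of HCV replicon replication; test concentration not given here.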 As to conditions: Huh7 HCV replicon luciferase reporter, 48 h; higher = more signal.
Test [13] concerns the target Left-right determination factor 2 (Homo sapiens) (UniProt O00292). Put plainly: small molecules binding LEFTY2 protein – biochemical, small-molecule microarray, 635 nm fluorescence scan, primary screen (AID 1110). To be noted: higher = more signal.
The target in test [14] is Calmodulin-1 (Homo sapiens) (UniProt P0DP23). Put plainly: small molecules binding calmodulin-1 with EGTA – biochemical, small-molecule microarray, Cy5-labelled CALM1, profiling panel (AID 1111).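 Further: labelled calmodulin applied in Tris saline Tween buffer holding calcium plus EGTA and DTT.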 To be noted: Cy5-CALM1 binding fluorescence, higher = more signal.
Test [15] has the same target. Briefly: small molecules binding Ca-loaded calmodulin-1 – biochemical, small-molecule microarray, Cy5-labelled CALM1, plus calcium, artefact control for SMM control-protein annotation, profiling panel (AID 1112).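 Further: score merges spot fluorescence with signal to noise from triplicate slides.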 To be noted: Cy5-CALM1 binding fluorescence, higher = more signal.
Test [16] can be described thus: probe aWnt5a binding to arrayed compounds – biochemical, biotinylated probe, 635/667 nm fluorescence, primary screen (AID 1113).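 Further: score merges 667 nm fluorescence intensity with signal-to-noise per printed feature.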 To be noted: small-molecule microarray, higher = more signal.
A short description of test [17]: probe aShh binding to arrayed compounds – biochemical, biotinylated probe, 635/667 nm fluorescence, primary screen (AID 1114).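 Further: probe is biotin-labelled aShh protein from a stem cell growth factor screen; measures binding of labelled protein to compounds printed on the slide; score merges feature fluorescence at 667 nm with signal-to-noise.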 As to conditions: small-molecule microarray, higher = more signal.
Test [18] in a line: probe aNog binding to arrayed compounds – biochemical, biotinylated probe, 635/667 nm fluorescence, primary screen (AID 1115).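 Further: probe is biotinylated aNog protein used at 0.15 µg/mL for 1 h at 4 C; z-score combines 667 nm fluorescence of each spot with its signal to noise.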 As to conditions: small-molecule microarray, higher = more signal.
The target in test [19] is Torsin-1A-interacting protein 1 (Homo sapiens) (UniProt Q5JTV8). Briefly: compound microarray binding of lysate hLAP1 – cell lysate, small-molecule microarray, COS7 lysate, 635/667 nm fluorescence, primary screen (AID 1116). As to conditions: 635 nm fluorescence, higher = more signal.
In test [20] the target is Alpha-bungarotoxin (Bungarus multicinctus) (UniProt P60615). Briefly: compounds binding labelled alpha-BTX control protein – biochemical, small-molecule microarray, Alexa647 label, 635/667 nm fluorescence, artefact control for SMM control protein annotation, profiling panel (AID 1117). To be noted: alpha-BTX-A647 binding fluorescence, higher = more signal.
Alpha-bungarotoxin (Bungarus multicinctus), sequence (P60615 whole entry, looked up): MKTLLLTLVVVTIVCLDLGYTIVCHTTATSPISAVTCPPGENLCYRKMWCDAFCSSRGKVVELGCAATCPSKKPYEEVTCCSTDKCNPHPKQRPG

Left-right determination factor 2 (Homo sapiens), sequence (O00292 whole entry, looked up): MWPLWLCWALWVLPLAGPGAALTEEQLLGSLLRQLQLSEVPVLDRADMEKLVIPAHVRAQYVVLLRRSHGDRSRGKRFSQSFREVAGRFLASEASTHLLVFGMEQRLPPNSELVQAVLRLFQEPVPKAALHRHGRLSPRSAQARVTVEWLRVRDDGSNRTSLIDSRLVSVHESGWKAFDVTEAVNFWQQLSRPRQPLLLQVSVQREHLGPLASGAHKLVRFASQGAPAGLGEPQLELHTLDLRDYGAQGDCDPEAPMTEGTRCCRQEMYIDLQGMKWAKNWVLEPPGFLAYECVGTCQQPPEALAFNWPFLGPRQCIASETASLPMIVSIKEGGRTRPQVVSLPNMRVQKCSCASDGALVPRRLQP
Follistatin-related protein 3 (Homo sapiens), sequence (O95633 whole entry, looked up): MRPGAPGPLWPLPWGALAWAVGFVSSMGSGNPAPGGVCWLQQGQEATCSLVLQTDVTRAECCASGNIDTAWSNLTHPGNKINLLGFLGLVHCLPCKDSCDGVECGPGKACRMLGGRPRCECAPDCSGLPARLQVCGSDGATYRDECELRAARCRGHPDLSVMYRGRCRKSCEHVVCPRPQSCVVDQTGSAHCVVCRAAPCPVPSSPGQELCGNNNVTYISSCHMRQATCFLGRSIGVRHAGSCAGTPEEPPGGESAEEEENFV
Dickkopf-related protein 1 (Homo sapiens), sequence (O94907 whole entry, looked up): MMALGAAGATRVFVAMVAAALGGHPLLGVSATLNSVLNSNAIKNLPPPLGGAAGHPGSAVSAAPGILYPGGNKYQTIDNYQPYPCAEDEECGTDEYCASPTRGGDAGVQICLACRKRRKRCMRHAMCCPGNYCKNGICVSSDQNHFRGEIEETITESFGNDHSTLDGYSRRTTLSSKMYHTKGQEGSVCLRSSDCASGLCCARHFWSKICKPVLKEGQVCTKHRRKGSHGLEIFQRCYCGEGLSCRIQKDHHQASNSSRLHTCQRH
Epidermal growth factor receptor (Homo sapiens), sequence (P00533 whole entry, looked up): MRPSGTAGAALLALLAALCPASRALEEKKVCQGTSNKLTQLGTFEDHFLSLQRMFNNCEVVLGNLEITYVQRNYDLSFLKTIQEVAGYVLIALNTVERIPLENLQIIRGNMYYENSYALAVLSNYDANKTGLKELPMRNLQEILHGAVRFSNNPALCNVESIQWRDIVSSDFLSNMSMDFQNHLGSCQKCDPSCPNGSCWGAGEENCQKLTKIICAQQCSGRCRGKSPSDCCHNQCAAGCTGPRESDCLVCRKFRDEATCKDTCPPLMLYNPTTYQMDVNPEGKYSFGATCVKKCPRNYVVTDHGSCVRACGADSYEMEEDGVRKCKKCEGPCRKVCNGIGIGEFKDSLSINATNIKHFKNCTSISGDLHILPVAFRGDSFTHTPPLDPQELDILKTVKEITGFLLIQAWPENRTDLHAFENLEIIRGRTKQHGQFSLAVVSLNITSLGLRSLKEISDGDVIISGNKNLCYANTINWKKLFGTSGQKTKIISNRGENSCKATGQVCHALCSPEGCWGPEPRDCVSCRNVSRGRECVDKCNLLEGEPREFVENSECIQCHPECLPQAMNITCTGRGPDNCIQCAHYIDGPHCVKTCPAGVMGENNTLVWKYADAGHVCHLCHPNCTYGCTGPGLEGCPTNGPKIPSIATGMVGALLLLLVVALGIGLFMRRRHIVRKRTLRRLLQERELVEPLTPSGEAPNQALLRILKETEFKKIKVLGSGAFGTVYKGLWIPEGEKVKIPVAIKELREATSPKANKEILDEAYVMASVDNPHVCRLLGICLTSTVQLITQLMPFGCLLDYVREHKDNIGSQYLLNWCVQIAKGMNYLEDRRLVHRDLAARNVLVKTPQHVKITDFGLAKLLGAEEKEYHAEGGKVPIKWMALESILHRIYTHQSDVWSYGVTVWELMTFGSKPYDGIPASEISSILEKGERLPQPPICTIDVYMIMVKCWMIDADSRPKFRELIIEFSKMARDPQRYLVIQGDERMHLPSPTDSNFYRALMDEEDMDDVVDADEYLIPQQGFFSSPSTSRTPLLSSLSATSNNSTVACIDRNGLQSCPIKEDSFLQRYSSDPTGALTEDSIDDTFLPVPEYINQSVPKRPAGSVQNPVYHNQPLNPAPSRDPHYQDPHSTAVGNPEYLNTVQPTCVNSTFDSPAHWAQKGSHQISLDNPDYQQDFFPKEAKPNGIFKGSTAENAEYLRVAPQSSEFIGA
Torsin-1A-interacting protein 1 (Homo sapiens), sequence (Q5JTV8 whole entry, looked up): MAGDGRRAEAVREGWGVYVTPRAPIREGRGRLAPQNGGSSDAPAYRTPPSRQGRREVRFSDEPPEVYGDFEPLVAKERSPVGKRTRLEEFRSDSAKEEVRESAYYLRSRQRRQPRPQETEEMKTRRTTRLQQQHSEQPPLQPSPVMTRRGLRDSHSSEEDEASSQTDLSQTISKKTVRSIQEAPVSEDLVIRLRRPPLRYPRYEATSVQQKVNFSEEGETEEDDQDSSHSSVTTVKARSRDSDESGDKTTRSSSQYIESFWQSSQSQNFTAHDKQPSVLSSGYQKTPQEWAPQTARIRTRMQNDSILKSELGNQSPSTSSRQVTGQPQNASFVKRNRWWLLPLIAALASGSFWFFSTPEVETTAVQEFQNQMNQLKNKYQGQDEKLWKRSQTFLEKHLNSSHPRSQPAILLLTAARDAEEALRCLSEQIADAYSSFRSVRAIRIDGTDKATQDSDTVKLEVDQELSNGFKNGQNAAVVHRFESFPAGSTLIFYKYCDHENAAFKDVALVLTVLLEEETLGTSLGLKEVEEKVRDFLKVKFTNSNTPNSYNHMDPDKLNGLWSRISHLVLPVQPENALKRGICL
Fibroblast growth factor 10 (Homo sapiens), sequence (O15520 whole entry, looked up): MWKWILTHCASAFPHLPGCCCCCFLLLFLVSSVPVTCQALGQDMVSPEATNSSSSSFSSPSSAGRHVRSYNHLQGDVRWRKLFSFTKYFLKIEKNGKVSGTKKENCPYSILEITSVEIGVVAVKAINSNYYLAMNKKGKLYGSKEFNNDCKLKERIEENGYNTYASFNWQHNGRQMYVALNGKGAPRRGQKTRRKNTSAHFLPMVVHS

Take `O=C1O[C@H](c2ccccc2)[C@H](c2ccccc2)N2[C@H]1[C@@H](C(=O)O)[C@]1(C(=O)Nc3ccc(C#CC4(O)CCCCCC4)cc31)[C@H]2c1ccccc1OCCO`: the composite z-score is 1.5 in [1]; 0.0035 in test [2]; -0.351 in test [3]; 1.02 in test [5]; 1.29 in [6]; 0.24 in test [7]. In addition, the composite z-score in test [8] worked out at 0.69; in test [9], 0.195; in test [10] it was 0.745; in test [11], 1.11; in [13], 0.39; in test [14] it was 1.99. In addition, the composite z-score in [15] was determined as 1.03; in test [16], 0.0839; in [17], 0.459; in [18] it was 0.938; in test [19], 0.727; in test [20], 1.95. The z-score in test [4] is -0.767 (inactive); in [12] it was -2.11.
As to `COCCOC(=O)N1C(=O)[C@@]2(c3cc(C#CC4=CCCCC4)ccc31)[C@H](C(=O)N1CCCCCCC1)[C@H]1C(=O)O[C@H](c3ccccc3)[C@H](c3ccccc3)N1[C@@H]2c1ccccc1OCCO`, the composite z-score was 1.33 in test [1]; 0.854 in test [2]; 1.14 in test [3]; 0.536 in test [5]; 1.3 in test [6]; 0.846 in [7]. In addition, the composite z-score is 1.44 in test [8]; 0.865 in [9]; 1.75 in test [10]; 1.37 in test [11]; 0.327 in [13]; 1.78 in test [14]. Further, the composite z-score in test [15] is 0.759; in test [16], 0.16; in test [17], 0.926; in test [18], 1.2; in test [19] it was 1.94; in test [20], 1. The z-score in test [4] is -1.09 (inactive); in test [12] it was -0.794.
Regarding `COc1ccc(CCNC(=O)[C@@]2(c3ccc([N+](=O)[O-])cc3)CC(=O)N(C3CCCCC3)[C@@H]2c2ccc(CO)cc2I)cc1`, the composite z-score in test [1] is 0.401; in test [2], -0.0644; in [3] it was -0.0582; in [5] it was 0.823; in [6], 0.56; in test [7], 0.19. In addition, the composite z-score in [8] was 0.241; in test [9], 0.608; in test [10], 0.44; in [11], 0.535; in [13] it was 0.497; in test [14], 0.529. Besides, the composite z-score in [15] was 0.113; in [16], -0.0643; in test [17] it was 0.108; in test [18], 0.639; in [19], 0.733; in test [20] it was 0.201. Further, the z-score in [4] was 0.845 (inactive); in [12], -2.57.
Take `COc1ccc(C(O)C2C=CC3C(=O)N(c4ccccc4)C(=O)C3N2Nc2ccccc2F)c2ccccc12` (stereo not given): the composite z-score in test [1] is 0.85; in [2], 1.59; in [3] it was 1.4; in test [5] it was 1.04; in test [6], 1.32; in test [7], 0.531. Further, the composite z-score was 1.36 in test [8]; -0.265 in [9]; 1.02 in test [10]; 0.459 in test [11]; 0.903 in [13]; 2.6 in [14]. Also, the composite z-score in test [15] came to 0.994; in [16] it was 0.416; in test [17], 0.425; in test [18], 1.26; in test [19] it was 1.28; in test [20] it was 2.12. Besides, the z-score was -0.038 (inactive) in test [4] and -0.673 in test [12].
With `COCCCNC(=O)[C@@]1(CCC(=O)OC(C)(C)C)N=C(c2ccc(OCCCO)cc2)O[C@H]1c1ccccc1`, the composite z-score is 1.06 in [1]; 0.96 in test [2]; 1.02 in test [3]; 0.638 in test [5]; -0.505 in test [6]; -0.266 in test [7]. The composite z-score in test [8] is 0.297; in test [9], -0.538; in test [10] it was 0.701; in [11], 1.37; in test [13] it was -0.926; in test [14], 1.1. In addition, the composite z-score was 0.783 in [15]; -0.0566 in [16]; 0.123 in test [17]; 1.83 in [18]; 1.49 in [19]; 1.32 in test [20]. Also, the values for the z-score in [4] and in [12] were -0.187 (inactive) and -0.618, respectively.
As to `CC(C)C[C@@H]1NC(=O)[C@@H]2C[C@H](C(=O)NCCCCCNC(=O)CS)[C@H](c3ccc(O)cc3)N2C1=O`, the composite z-score is 1.67 in [1]; -0.1 in test [2]; -0.03 in [3]; -0.113 in [5]; -0.0192 in test [6]; 0.135 in test [7]. For the same compound, the composite z-score in test [8] is 0.286; in test [9] it was 0.353; in test [10], -0.111; in test [11], 1.37; in test [13], 0.104; in [14], 1.18. Besides, the composite z-score in test [15] was 0.194; in test [16] it was -0.12; in [17], 0.0637; in test [18], -0.12; in [19], 0.097; in test [20], 0.136. Also, the results for the z-score in test [4] and in test [12] were -3.37 (inactive) and 2.04, respectively.
